High-throughput results as filed in PubChem BioAssay.
Sampled rows, rich in hits. Any-hit rate of the full collection: about 6.8%.
T cruzi growth-1 = T. cruzi intracellular proliferation inhibitors, primary screen, cell-based, beta-gal Tulahuen parasites, NIH3T3 host, luminescence | inhibition, % at 8.34 µM | AID 624255, 2012 | T. cruzi beta-gal in NIH3T3, GalScreen luminescence, 90 h | 77,000 tested, 5.9% active;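 active = mean inhibition above about 93%, with at least 55% of replicates each passing it, limit read from the data, passing the limit was not always enough; inconclusive = only one of those two conditions holds; inactive = neither condition holds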
Pf Dd2 inh = P. falciparum Dd2 growth inhibitors, primary screen, SYBR Green fluorescence, single dose replicates; 72 h; active compounds read low; AID 1159554, 2015; activity change, % at 10 µM; 94,000 tested, 2.3% active; in the data active = activity change below about -80%; inconclusive = no clear call, values can overlap the other calls
C diff growth = C. difficile growth inhibitors, primary screen, HTS; Clostridium difficile clinical isolate growth, OD600, 24 h; active compounds read low; growth activity, negative = inhibition, % at 16 µg/mL (by protocol); 86,000 tested, 0.25% active; AID 1259249, 2017;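 active = mean growth activity at or below -80% and every replicate also at or below -80%; inconclusive = mean at or below -80% but some replicate above -80%; inactive = mean growth activity above -80%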
T cruzi growth-2 = T. cruzi intracellular proliferation inhibitors, confirmation, cell-based, NIH3T3 host, beta-gal parasite, luminescence, cherry-pick; shares compounds with T cruzi growth-1; T. cruzi beta-gal in NIH3T3, GalScreen luminescence, 90 h; inhibition, % at 8.35 µM; AID 651739, 2012; 5,600 tested, 72% active;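 active = mean replicate inhibition above about 95% and at least 55% of replicates individually reaching it, limit read from the data; inconclusive = only one of the two criteria is met; inactive = neither criterion is met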
T cruzi growth-3 = inhibitors of intracellular T. cruzi replication, confirmation, NIH3T3 host cells, beta-gal parasites, cherry-pick, set 2. 5,600 tested, 21% active. T. cruzi beta-gal in NIH3T3, GalScreen luminescence, 90 h. inhibition, % at 2.09 µM. shares compounds with T cruzi growth-1;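 active = mean inhibition above about 95%, with at least 55% of replicates also reaching it, limit read from the data; inconclusive = meets just one of the two conditions; inactive = meets neither condition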
3T3 cytotox = cytotoxicity in mouse NIH/3T3 fibroblasts, confirmation, cytotoxicity control for T. cruzi proliferation inhibitor project, cell-based, cherry-pick, single point; NIH/3T3 viability, CellTiter-Glo ATP luminescence, 90 h; shares compounds with T cruzi growth-1; 5,600 tested, 14% active; cytotoxicity (signal decrease), % at 8.35 µM;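 active = mean signal decrease across replicates above about 35% based on untreated-well scatter, with enough replicates individually passing, limit read from the data; inconclusive = no rule stated though some were filed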
NIH3T3 tox 2 = NIH/3T3 fibroblast cytotoxicity, confirmation, cytotoxicity control, cell-based, cherry-pick, single point, set 2; shares compounds with T cruzi growth-1; NIH/3T3 viability, CellTiter-Glo ATP luminescence, 90 h; inhibition, % at 24.9 µM; 5,600 tested, 56% active;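 active = mean loss of cell viability signal at or above a set limit, and enough replicates individually reaching it; inconclusive = meets only the mean limit or only the replicate share; inactive = meets neither condition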
Large screens that a line does not name were inactive (follow-up assays come after a bar, where shown).

C[C@H](CO)N1C[C@H](C)[C@H](CN(C)S(=O)(=O)c2ccc(Cl)cc2)OCCCC[C@H](C)Oc2ccc(NC(=O)Nc3ccc(F)cc3)cc2C1=O	none
O=S(=O)(c1ccccc1)N1CCCCN2[C@H](C1)[C@@H](c1ccc(C#Cc3cccnc3)cc1)[C@@H]2CO	T cruzi growth-1 inconclusive | T cruzi growth-2 inconclusive | T cruzi growth-3 inactive | 3T3 cytotox inactive | NIH3T3 tox 2 inactive
CN(C)C(=O)c1cccc(-c2ccc([C@H]3[C@@H](CO)N4CCCCN(Cc5cccnc5)C[C@H]34)cc2)c1	T cruzi growth-1 inconclusive | T cruzi growth-2 107 | T cruzi growth-3 inactive | 3T3 cytotox inactive | NIH3T3 tox 2 inactive
N#C[C@@H]1[C@@H](c2ccc(-c3ccc(F)cc3)cc2)[C@@H](CO)N1c1nc(-c2ccccc2)cs1	T cruzi growth-1 105 | T cruzi growth-2 108 | T cruzi growth-3 96 | 3T3 cytotox inactive | NIH3T3 tox 2 inactive
CCCC#Cc1ccc2c(c1)O[C@H](CN(C)C(=O)CC1CC1)[C@H](C)CN([C@H](C)CO)S2(=O)=O	none
CCC(=O)N(C)C[C@@H]1Oc2cc(/C=C/c3ccccc3)ccc2S(=O)(=O)N([C@@H](C)CO)C[C@@H]1C	none
COc1ccc(NC(=O)N(C)C[C@H]2OCCCC[C@@H](C)Oc3ccc(NC(=O)Nc4ccc(C(F)(F)F)cc4)cc3C(=O)N([C@@H](C)CO)C[C@H]2C)cc1	T cruzi growth-1 109 | T cruzi growth-2 105 | T cruzi growth-3 113 | 3T3 cytotox inactive | NIH3T3 tox 2 inactive
CCCC#Cc1ccc2c(c1)O[C@H](CN(C)Cc1cncnc1)[C@@H](C)CN([C@@H](C)CO)S2(=O)=O	T cruzi growth-1 inconclusive | T cruzi growth-2 107.2 | T cruzi growth-3 100.6 | 3T3 cytotox inconclusive | NIH3T3 tox 2 99.2
O=C(CCN1CCCCC1)N[C@@H]1CC[C@@H](CCNC(=O)c2cc(Cl)cc(Cl)c2)O[C@@H]1CO	none (no result: C diff growth)
COc1ccc(C#Cc2cnc3c(c2)C(=O)N([C@@H](C)CO)C[C@H](C)[C@@H](CN(C)C(=O)Nc2cccc(OC)c2)O3)cc1	none
C[C@@H]1CN([C@@H](C)CO)C(=O)c2cc(N(C)C)ccc2O[C@H]1CN(C)CC1CCCCC1	T cruzi growth-1 102 | T cruzi growth-2 inactive | T cruzi growth-3 inactive | 3T3 cytotox inactive | NIH3T3 tox 2 inactive
Cc1ccccc1-c1cnc2c(c1)C(=O)N([C@H](C)CO)C[C@@H](C)[C@@H](CN(C)Cc1ccncc1)O2	none
N#C[C@@H]1[C@@H](c2ccc(C#Cc3cccnc3)cc2)[C@@H](CO)N1C(=O)C1CCCCC1	T cruzi growth-1 102.6 | T cruzi growth-2 inactive | T cruzi growth-3 inactive | 3T3 cytotox inactive | NIH3T3 tox 2 inactive
C[C@@H]1CN([C@H](C)CO)S(=O)(=O)c2ccc(Br)cc2O[C@H]1CN(C)C(=O)Nc1ccc(F)cc1	none
N#C[C@@H]1[C@@H](c2ccc(-c3cccc(F)c3)cc2)[C@@H](CO)N1c1nc(-c2ccccc2)cs1	T cruzi growth-1 99 | T cruzi growth-2 110 | T cruzi growth-3 99 | 3T3 cytotox inactive | NIH3T3 tox 2 inactive
C[C@@H]1CN([C@@H](C)CO)C(=O)Cc2cc(NC(=O)c3ccncc3)ccc2O[C@@H]1CN(C)S(=O)(=O)c1ccc(Cl)cc1	none
OC[C@H]1[C@H](c2ccc(/C=C/c3ccccc3)cc2)[C@@H]2CN(Cc3cccnc3)CCCCN12	T cruzi growth-1 104 | T cruzi growth-2 108 | T cruzi growth-3 inactive | 3T3 cytotox inactive | NIH3T3 tox 2 104
C[C@H]1CN([C@@H](C)CO)S(=O)(=O)c2ccc(C#Cc3cccnc3)cc2O[C@H]1CN(C)C(=O)Nc1ccc2c(c1)OCO2	T cruzi growth-1 102, Pf Dd2 inh inconclusive | T cruzi growth-2 inactive | T cruzi growth-3 inactive | 3T3 cytotox inactive | NIH3T3 tox 2 inactive
C[C@H](CO)N1C[C@H](C)[C@@H](CN(C)S(=O)(=O)c2cccc(F)c2)Oc2ncc(C#CC3CCCC3)cc2C1=O	T cruzi growth-1 118.7 | T cruzi growth-2 103.8 | T cruzi growth-3 inactive | 3T3 cytotox inactive | NIH3T3 tox 2 97.8
N#C[C@H]1[C@@H](c2ccc(C#Cc3cccc(F)c3)cc2)[C@@H](CO)N1C(=O)C1CCC1	none (no result: T cruzi growth-1)
C[C@@H]1CN([C@H](C)CO)C(=O)c2cc(NC(=O)CCC(F)(F)F)ccc2O[C@H]1CN(C)CC1CCCCC1	T cruzi growth-1 101 | T cruzi growth-2 inactive | T cruzi growth-3 inactive | 3T3 cytotox inactive | NIH3T3 tox 2 inactive
CN(C)Cc1cn(CC[C@@H]2CC[C@H](NS(=O)(=O)c3ccc(-c4ccccc4)cc3)[C@@H](CO)O2)nn1	none (no result: C diff growth)
O=C(C[C@H]1C[C@@H]2c3cc(NC(=O)Nc4ccc(F)cc4)ccc3O[C@@H]2[C@H](CO)O1)NCC1CC1	none
Cc1noc(C)c1S(=O)(=O)N(C)C[C@@H]1OCCCC[C@@H](C)Oc2ccc(NC(=O)Nc3ccc(C(F)(F)F)cc3)cc2C(=O)N([C@@H](C)CO)C[C@@H]1C	none
Cc1noc(C)c1S(=O)(=O)N(C)C[C@@H]1OCCCC[C@H](C)Oc2ccc(NC(=O)Nc3ccc(C(F)(F)F)cc3)cc2C(=O)N([C@H](C)CO)C[C@H]1C	none
O=S(=O)(c1ccccc1F)N1[C@@H]2CNC[C@H]1C2c1ccc(-c2cccnc2)cc1 (some centres undefined)	none (no result: T cruzi growth-1)
COc1ccc(-c2ccc([C@@H]3[C@@H](CO)N4CCCCN(C(=O)c5ccc6c(c5)OCO6)C[C@H]34)cc2)cc1	T cruzi growth-1 98 | T cruzi growth-2 inactive | T cruzi growth-3 inactive | 3T3 cytotox inactive | NIH3T3 tox 2 98
C[C@H]1CN([C@@H](C)CO)C(=O)Cc2cc(NC(=O)Nc3ccccc3)ccc2O[C@H]1CN(C)Cc1ccc(C(=O)Nc2ccccc2N)cc1	none (no result: T cruzi growth-1)
C[C@H]1CN([C@@H](C)CO)C(=O)c2cc(NS(=O)(=O)c3ccc(F)cc3)ccc2O[C@H]1CN(C)C(=O)Nc1ccc2c(c1)OCO2	none
COCC(=O)N[C@H]1C=C[C@@H](CC(=O)NCc2ccc(Cl)cc2)O[C@@H]1CO	none (no result: C diff growth)
CN1C(=O)c2cc(NC(=O)c3ccccc3Cl)ccc2OC[C@@H]2O[C@H](CC(=O)O)CC[C@H]21	none
